# Hits are enriched below; roughly 2.3% of the tested compounds scored in any of these assays.
# Mcl1 Bid PPI = Mcl-1/Bid interaction inhibition; TR-FRET Mcl-1/Bid-Dy647 peptide binding, 1536-well; Q07820; inhibition, % at 21.7 µM; 0.97% of 220,000 active;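 active = compounds that cut the binding signal by more than half at the single screening dose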;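 also: His-tagged Mcl-1 with europium anti-His antibody binding Bid BH3 peptide; 0% = Mcl-1 plus peptide wells and 100% = peptide-only wells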
# Bcl-xL primary = blocks human Bcl-xL binding to Bim BH3 peptide. 0.7% of 320,000 active. inhibition, % at 10.9 µM. AID 2129. GST-Bcl-xL / FITC-Bim BH3 peptide fluorescence polarization. Q07817;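 active = inhibition above the mean of all tested compounds plus 3 SD, cutoff set per campaign, cut at about 30% in these data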;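 also: 0% = DMSO wells and 100% = unlabeled Bim-BH3 peptide competitor; inhibitors lower millipolarization by displacing the labeled peptide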
# Target sequence (Q07817 whole entry, looked up): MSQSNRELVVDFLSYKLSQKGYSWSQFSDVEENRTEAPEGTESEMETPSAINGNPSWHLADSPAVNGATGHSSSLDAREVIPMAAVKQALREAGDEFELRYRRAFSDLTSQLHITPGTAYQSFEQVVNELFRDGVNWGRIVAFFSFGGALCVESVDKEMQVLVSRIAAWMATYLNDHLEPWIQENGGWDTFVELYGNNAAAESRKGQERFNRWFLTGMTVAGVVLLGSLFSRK
# GLD-1 RNA inh = GLD-1-TGE RNA interaction inhibition (C. elegans); Q17339; 0.44% of 320,000 active; purified GLD-1 + fluorescein TGE RNA, fluorescence polarization; inhibition, % at 5.96 µM;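 active = percent inhibition above a per-plate cutoff, the plate mean of test compounds plus 3 SD, cut at about 30% in these data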;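 also: 0% = DMSO wells with GLD-1 and probe and 100% = wells lacking GLD-1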
# Target sequence (Q17339 whole entry, looked up): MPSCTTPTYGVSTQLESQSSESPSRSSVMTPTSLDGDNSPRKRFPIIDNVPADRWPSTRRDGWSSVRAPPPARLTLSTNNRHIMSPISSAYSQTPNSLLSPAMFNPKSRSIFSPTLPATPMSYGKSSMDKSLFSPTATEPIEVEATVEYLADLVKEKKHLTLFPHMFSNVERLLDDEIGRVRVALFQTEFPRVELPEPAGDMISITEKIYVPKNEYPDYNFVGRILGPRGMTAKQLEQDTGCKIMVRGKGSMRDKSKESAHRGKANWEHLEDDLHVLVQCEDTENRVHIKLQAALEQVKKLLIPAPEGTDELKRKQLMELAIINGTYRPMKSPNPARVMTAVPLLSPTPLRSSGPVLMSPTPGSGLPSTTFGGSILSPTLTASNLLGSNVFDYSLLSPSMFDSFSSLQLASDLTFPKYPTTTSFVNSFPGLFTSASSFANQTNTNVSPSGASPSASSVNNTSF
# Mcl1-Noxa inh = Mcl-1/Noxa interaction inhibition | TR-FRET Mcl-1/Noxa peptide binding, 2 h | inhibition, % at 21.7 µM | 1.5% of 220,000 active | AID 1022;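 active = compounds that cut the protein-peptide binding signal by more than 50% relative to plate controls in a single-dose test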;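 also: His-tagged Mcl-1 with rhodamine Noxa BH3 peptide and terbium anti-His antibody; 0% = Mcl-1 plus Noxa peptide wells and 100% = peptide-only wells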
# MCL1 BIM primary = disrupts human MCL1 binding to BIM-BH3 peptide. Q07820. 0.68% of 320,000 active. inhibition, % at 10.9 µM. GST-MCL1 / FITC-Bim-BH3 fluorescence polarization;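 active = inhibition above the mean inhibition of all tested compounds plus 3 SD, set per campaign, cut at about 40% in these data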;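 also: 0% = DMSO wells and 100% = unlabeled Bim-BH3 peptide control; higher means more loss of mP so more displacement of Bim peptide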
# Bim-Mcl-1 = human Bim-Mcl-1 interaction inhibition | Bead-based flow cytometry, Bim peptide-Mcl-1 binding | 0.1% of 190,000 active | inhibition, % at 10 µM | AID 1009; in the data active = inhibition above about 40%;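 also: 0% = no compound tracer wells and 100% = peptide blocker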
# BCLXL inh confirm = counter-screen for MCL1 inhibitors: confirmation of human Bcl-xL inhibitors. shares compounds with MCL1 BIM primary. GST-Bcl-xL / FITC-Bim BH3 peptide FP binding. inhibition, % at 10.9 µM. 54% of 1,700 active. AID 2166;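 active = inhibition above a cutoff equal to the mean inhibition of all tested compounds plus 3 SD, cut at about 30% in these data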;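 also: 0% = DMSO wells and 100% = unlabeled Bim BH3 control peptide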
# MCL1 inh confirm = confirmation of human MCL1 and BIM-BH3 interaction inhibitors; GST-MCL1 / FITC-Bim-BH3 fluorescence polarization; inhibition, % at 10.9 µM; shares compounds with MCL1 BIM primary; 61% of 1,700 active;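 active = inhibition above the average of all tested compounds plus 3 SD, cut at about 40% in these data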;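 also: 0% = DMSO wells and 100% = unlabeled Bim-BH3 control peptide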
# GLD1 RNA confirm = GLD-1 TGE RNA interaction inhibition, confirmation. shares compounds with GLD-1 RNA inh. GLD-1/FL-TGE RNA fluorescence polarization, biochemical. inhibition, % at 5.96 µM. 10% of 550 active. AID 2459;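 active = average inhibition across triplicates above the hit cutoff set in the primary screen, cut at about 32% in these data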;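 also: 0% = GLD-1 with RNA probe and DMSO and 100% = wells lacking GLD-1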
# The depositor's hits bear a star; x = no result given; + = active, no number.
SMILES,Mcl1 Bid PPI,Bcl-xL primary,GLD-1 RNA inh,Mcl1-Noxa inh,MCL1 BIM primary,Bim-Mcl-1,BCLXL inh confirm,MCL1 inh confirm,GLD1 RNA confirm
CCCCCN(C(=O)CCC(=O)OCc1cccc(F)c1)c1c(N)n(CCCC)c(=O)[nH]c1=O,x,-1,-8,x,-6,x,x,x,x
NS(=O)(=O)c1cccc(NC(=O)CN2CCc3ccccc32)c1,-33,63*,47*,21,77*,2,6,0,-4
Cc1cc(NC(=O)C(=O)NCCN2CCN(C(=O)c3cccs3)CC2)ccc1Br,-10,3,-1,-5,2,-1,x,x,x
CC(C)(C)C1CC=C2C(C#N)=C(N)C(C#N)(C#N)C(c3cccs3)C2C1 (stereo unspecified),x,60*,62*,x,63*,x,114*,145*,x
COC(=O)c1cc2c(C)cc3ccc(C)cn3c-2c1C(=O)OC,-40,93*,55*,-15,99*,3,75*,98*,41*
Cc1ccc2oc(C(=O)Nc3cc(C)on3)c(C)c2c1,x,0,-1,x,-13,x,x,x,x
CN1CCN(C(c2ccc(C(F)(F)F)cc2)c2cc(Cl)c3cccnc3c2O)CC1 (stereo unspecified),x,12,-1,x,34,x,x,x,x
Oc1ccc(C(c2nnnn2C2CCCC2)N2CCc3ccccc3C2)cc1 (stereo unspecified),-11,10,5,25,11,1,x,x,x
O=C(NC12CC3CC(CC(C3)C1)C2)c1cnccn1,-14,42*,34*,12,53*,-5,29,40*,-10
O=C(Nc1cccc(C(=O)O)c1)/C(=C\c1ccc2c(c1)OCO2)NC(=O)c1ccccc1Cl,x,0,0,x,7,x,x,x,x
O=C(Nc1cccc(C(F)(F)F)c1)Oc1ccccc1N1CCOCC1,-28,0,0,2,1,x,x,x,x
Cc1ccc(N2CCN(c3ccc(NCc4nc5ccccc5n4C)cc3)CC2)cc1,-64,74*,63*,-24,90*,-1,52*,48*,63*
O=C(COc1cc(Cl)c(Cl)cc1Cl)N1CCN(c2ccccn2)CC1,4,4,1,17,1,2,x,x,x
CN(C(=O)C(=O)c1cn(CC(=O)N2CCCC2)c2ccccc12)C1CCCCC1,x,7,3,x,1,x,x,x,x
Cc1oc(/N=C/c2ccc(O)cc2O)c(C#N)c1C,-46,64*,53*,17,65*,0,57*,65*,x
Cc1ccc(/C=N/n2cnc3sc(-c4ccccc4)cc3c2=O)o1,6,124*,65*,13,67*,0,8,12,-2
O=[N+]([O-])c1ccc(CSc2nc3ccccc3o2)cc1,-1,-4,3,10,3,-3,x,x,x
O=C1C2=C(SCCS2)C(=O)N1CCCO,-19,87*,75*,-3,92*,0,74*,94*,49*
CC(C)CCNc1c(-c2cccs2)nc2ccccn12,-49,75*,46*,18,68*,0,46*,69*,2
O=C(c1ccccc1)[C@@H]1[C@@H]2C(=O)N(c3ccc(F)cc3)C(=O)[C@@H]2C2CCCN21 (stereo partly specified),-7,64*,37*,-8,62*,x,58*,62*,0
Cc1c(NC(=O)C(C)OC(=O)c2cc(-c3cccc4ccccc34)nc3ccccc23)c(=O)n(-c2ccccc2)n1C (stereo unspecified),1,75*,38*,13,86*,-3,26,30,3
COc1ccc(CN2CCNC(=O)C2CC(=O)NCCCC2CCCC2)c(C)c1C (stereo unspecified),x,8,6,x,5,x,x,x,x
Cc1ccccc1C1C(C#N)=C(N)N(N(C)C)C2=C1C(=O)CC(C)(C)C2 (stereo unspecified),x,6,-4,x,9,x,x,x,x
O=C(O)c1ccc2c(c1)[C@@H]1C=CC[C@@H]1[C@H](c1ccccn1)N2,x,56*,34*,x,86*,x,50*,85*,10
CC(=O)C1=C(C)OC(N)=C(C#N)C1c1ccco1 (stereo unspecified),-10,60*,39*,30,59*,-2,20,16,3
SMILES,Mcl1 Bid PPI,Bcl-xL primary,GLD-1 RNA inh,Mcl1-Noxa inh,MCL1 BIM primary,Bim-Mcl-1,BCLXL inh confirm,MCL1 inh confirm,GLD1 RNA confirm
O=C(Nc1ccc(O)c(-c2nc3ccccc3s2)c1)c1cccs1,-56,5,2,-217,1,0,x,x,x
CCCN(C(=O)c1c(-c2ccccc2)noc1C)c1c(N)n(Cc2ccccc2)c(=O)[nH]c1=O,x,3,5,x,5,x,x,x,x
CC(C)(C)c1cc[n+](-c2nc([O-])sc2C=O)cc1,-8,19,2,5,19,-8,x,x,x
N#Cc1ccsc1NC(=O)CN1CCCCCC1,-46,3,14,17,2,1,x,x,x
C#CCOc1ccc(C2C(C#N)=C(N)Oc3cc(O)ccc32)cc1 (stereo unspecified),x,-4,-2,x,-23,x,x,x,x
Cc1ccc(S(=O)(=O)N(C)C)cc1NC(=O)c1ccccc1SCC(=O)N1CCCC1,x,-2,6,x,-1,x,x,x,x
CC(C)c1ccc(N2C(=O)/C(=C/N(C)C)SC2=S)cc1,-8,+,74*,-11,+,x,+,+,-6
O=C(O)CCN1C(=O)/C(=C\c2ccc(OCc3ccccc3)c(OCc3ccccc3)c2)SC1=S,x,3,6,x,4,x,x,x,x
Cc1ccc(Nc2nc(-c3ccccc3)c(CC(=O)O)s2)cc1,-23,-30,-38,12,-44,9,x,x,x
S=C(Nc1ccc2nc(-c3ccccn3)c(-c3ccccn3)nc2c1)N1CCOCC1,-53,60*,40*,14,87*,2,31*,37,6
Cc1nc(C)n(CC(C)C(=O)N2CCN(S(=O)(=O)c3ccccc3)CC2)n1 (stereo unspecified),x,2,-5,x,3,x,x,x,x
CCOC(=O)c1ccc(NC(=O)c2ccccc2)cc1,12,2,-5,13,3,0,x,x,x
COc1cc(/C=N/NC(=O)c2cccc([N+](=O)[O-])c2)ccc1OCc1ccccc1,-23,1,9,21,5,-1,x,x,x
CNc1nnc(Sc2ncccc2[N+](=O)[O-])s1,2,64*,40*,-1,62*,x,6,-1,-2
C=CCNC(=O)/C(C#N)=C/c1ccccc1[N+](=O)[O-],-3,45*,31*,18,51*,-8,26,22,45*
CCC(CC)C(=O)Nc1cccc(-c2ccc3nncn3n2)c1,x,7,1,x,6,x,x,x,x

# High-throughput results deposited in PubChem BioAssay by several laboratories.
